# Experimental data from PubChem BioAssay (NCI).
# The panel holds about 83,000 compounds, 20% with a hit somewhere; the sample as a whole holds those more often.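 Each cell line was grown in a 96-well plate and treated with one concentration of compound for 48 hours. Values below 10 were considered active.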 Unmarked numbers belong to inactive results. Calls of active or inactive are those of the source.
# Test system: HCT-116 colon
# Experiment: NCI-60 one-dose screen, 48 h (100 = growth as untreated, 0 = no growth, -100 = all killed)
# Conditions: 10 µM unless noted
# Description: Growth inhibition of the HCT-116 human tumor cell line is measured as a screen for anti-cancer activity. Cells are grown in 96 well plates and exposed to the test compound for 48 hours. Compounds are tested at a single concentration, which is 10^-5 M for most compounds. The reported endpoint is percent growth (GI% or GIPRCNT), where numbers from 0 - 100% represent growth inhibition, and numbers from -100% - 0 represent cell death. For example, a value of 40 represents 60% growth inhibition. A value of 0 means no net growth occurred over the course of the experiment. A value of -40 indicates 40% of cells at the beginning of the experiment died by the end of the experiment. A value of -100 means all cells are dead at the end of the experiment.
# NCI-60 Human Tumor Cell Lines Screen was performed using the standard one-dose NCI protocol, which is described in more detail at https://dtp.cancer.gov/discovery_development/nci-60/default.htm.
# Compounds with GIPRCNT values below 10 were considered active. Activity score was based on GIPRCNT using the following formula: […]
# Score is 0 for GIPRCNT values of 100 or above, 50 for GIPRCNT values of 0, and 100 for GIPRCNT values of -100.
row,SMILES,growth
1,CCOC(=O)c1cc(C(=O)c2cc(OC)cc(OC)c2)n2ccc3ccccc3c12,84%
2,C=C1C(=O)O[C@H]2[C@H]1CC/C(CNC(=O)/C=C/c1ccccc1)=C\CC[C@@]1(C)O[C@@H]21,-58.9% (active)
3,O=C(CSc1nc2sc3c(c2c(=O)n1-c1ccc(Cl)cc1)CCCC3)Nc1nc(-c2cccc(Br)c2)cs1,81.6%
4,COc1ccccc1NC(=O)C1CC(c2ccc(F)cc2)=NO1 (stereo not given),103%
5,O=C1c2cccc3c(-c4ccc5c(c4)ncn5C4CCCCC4)ccc(c23)C(=O)N1c1nc2ccccc2s1,84.4%
6,CC(=O)CCC(=O)OCc1cc(=O)c(O)co1,97.3%
7,CCN1Cc2nc3sc(C)c(C)c3c(=O)n2C=C1C,-24.9% (active)
8,Cn1cc(CC2CC(=O)N(c3ccccc3)C2=O)sc1=NC(=O)c1ccccc1 (stereo not given),96.9%
9,O=C(/C=C/c1ccc(F)cc1)c1ccc(NC(=O)N2CCN(c3cc4c(cc3F)c(=O)c(C(=O)O)cn4C3CC3)CC2)cc1,57.1%
10,COc1cc2nc(-c3ccc(C(F)(F)F)cc3)cc(OCCCN3CCCC3)c2cc1OC,23.6%
11,CC1(C)CC(=O)C2=C(C1)N(c1ccc(F)cc1F)C(N)=C(C#N)C2c1cc(Br)ccc1F (stereo not given),80.9%
12,Cc1cc(C)c(S(=O)(=O)Oc2ccccc2[N+](=O)[O-])c(C)c1,19.7%
13,COc1cc2nc(-c3ccc(Cl)cc3)cc(OCCCN3CCCCC3)c2cc1OC,22.9%
14,COc1ccc(NC(N)=NCCCOc2ccc(F)cc2)cc1,54%
15,O=C1OC(Cc2ccccc2)C1c1ccccc1 (stereo not given),90.8%
16,Nc1c(S(=O)(=O)O)cc2c3c(cccc13)C(=O)OC2=O,98.6%
17,COc1ccc(CNCCN2C(=O)c3ccc4c5c(ccc(c35)C2=O)C(=O)N(CCNCc2ccc(OC)c(OC)c2OC)C4=O)c(OC)c1OC,1.82% (active)
18,CCOc1cccc(-c2nc(N)nc(Nc3ccccc3SSc3ccccc3Nc3nc(N)nc(-c4cccc(OCC)c4)n3)n2)c1,57.2%
19,CCOC(=O)Oc1c(OC)cc(C(=O)c2ccc(OC)c(OC(=O)CCl)c2OC)cc1OC,11.4%
20,COc1ccc(C(=O)Nc2cccc(C3CCc4c(cc(OC)c(OC)c4OC)O3)c2)cc1 (stereo not given),23.1%

row,SMILES,growth
1,CCOC(=O)c1cc(C(=O)c2ccc(OC)cc2)n2ccc(/C=C/c3cc[n+](CC(=O)c4ccc(OC)cc4)cc3)cc12,3.01% (active)
2,Nc1c(C(=O)Nc2ccnc3ccccc23)sc2nc3c(cc12)CN(Cc1ccccc1)CC3,45%
3,Cc1ccc(-c2nc3ccccn3c2/C=C2/C(=O)Nc3cc(Cl)ccc32)cc1,26.5%
4,O=C(C[n+]1cccc2ccccc21)c1ccc(O)c(O)c1,5.16% (active)
5,COc1cccc(-c2nc3occn3c2-c2ccnc(NCCNS(=O)(=O)c3cccc4ccccc34)n2)c1,99.9%
6,CCOC(=O)c1cc(C(=O)c2ccc(OC)c(OC)c2)n2c1ccc1ccccc12,88%
7,COc1ccc(/C=C/c2nc(Nc3cccc(NC(C)=O)c3)c3ccccc3n2)cc1,81.3%
8,O=C1Nc2ccccc2/C1=C\c1c(-c2ccccc2)nc2ccccn12,20.6%
9,COc1cc(C2=NN(C(C)=O)C(c3cc(OC)c(OC)c(OC)c3)C2)ccc1O (stereo not given),6.96% (active)
10,N#CC(C(=O)/C(=N/NC(=O)c1ccccc1O)C(C#N)c1ccccc1)c1ccccc1 (stereo not given),14.7%
11,Cc1nc2sccn2c1-c1nc2sccn2c1/C=C1/C(=O)Nc2ccccc21,24.1%
12,N#C/C(=C\c1ccc([N+](=O)[O-])s1)c1nc2cc(Br)ccc2s1,-66.4% (active)
13,C=C(C)[C@@H]1CC[C@]2(C(=O)N3CCN(C)CC3)CC[C@]3(C)[C@H](CC[C@@H]4[C@@]5(C)C/C(=C/c6cccnc6)C(=O)C(C)(C)[C@@H]5CC[C@]43C)[C@@H]12,25.3%
14,NC(=O)Nc1ccc(-n2cnc3cc(-c4ccc(O)cc4)ccc32)cc1,91.8%
15,O=C(Cc1ccc(/C=C/C(=O)c2nccs2)cc1)Nc1ccccc1,-43.8% (active)
16,O=C1Nc2cc(-c3ccc(NC(=O)c4ccccc4)cc3)ccc2/C1=C/c1ccc[nH]1,99.1%
17,O=C(c1ccccc1)N1N=C(c2ccc(-n3ccc(C(F)(F)F)n3)c(F)c2)CC1c1ccc[nH]1 (stereo not given),105%
18,CCOC(=O)c1nc2c3ccccc3ccn2c1C(=O)OCC,104%
19,CCCCN1C=CCN(CCCC)C1,34%
20,COc1cc(CC(=O)n2ncc3ccc(N)cc32)cc(OC)c1OC,97.3%
